# Source: ChEMBL document CHEMBL4513216, “Probing the Open Global Health Chemical Diversity Library for Multistage-Active Starting Points for Next-Generation Antimalarials” (ACS Infect Dis, 2020)
# Among all 69,000 compounds or so, about 8,600 (12%) showed an effect of 50% or more. The list comes from a sample in which strong results are over-represented; it also holds similar structures and randomly drawn compounds.
# System: Plasmodium berghei
# Experiment: Screen against P. berghei liver stage (PbLuc), transformed with Luciferase, at 10uM
# Type: functional, HepG2
# Details: tested at 10 uM
row,Structure (SMILES),INHIBITION [%]
1,Cc1nc(C)c(C(C)NCc2c(C(C)C)nn(C)c2N(C)C)s1 (configuration not stated),1.2
2,CCOc1cc(C)nc(N2CCN(C(=O)CC)CC2)n1,8.25
3,CC(=O)Nc1nc(C2CN(C(=O)C3CCC3)C2)cs1,37.6
4,O=C1CC(NS(=O)(=O)c2cccc(F)c2)CN1 (configuration not stated),10.7
5,CCOc1ccccc1C(C(=O)O)N(C)Cc1cc(C)[nH]n1 (configuration not stated),27.6
6,Cc1cn[nH]c1C1COCCN1S(=O)(=O)c1cn[nH]c1 (configuration not stated),23.2
7,Cc1nc(Nc2cnccn2)cc(C2CCCN2C2CCOCC2)n1 (configuration not stated),25.6
8,CC(C)CC(=O)N(C)Cc1nc(C(F)(F)F)cs1,62.9
9,CNC(=O)N1Cc2cc(F)ccc2C2(CCN(C)CC2)C1,21.6
10,Cc1cccnc1CNC(=O)CC1C(=O)NCCN1CC(C)(C)C (configuration not stated),6.29
11,NC(=O)CSc1nnc2n1N=CN(c1ccccc1F)C2,-14.9
12,CN(Cc1ccco1)C1CCC12CCN(C(=O)C1CCOCC1)CC2 (configuration not stated),43.2
13,CCOc1ccc(CN2CCCC(c3cc4ncccc4[nH]3)C2)cc1 (configuration not stated),81.5
14,Cn1cccc1C(=O)NCc1cnc2n1CCN(CC1CC1)C2,-13
15,Cc1cc(C)c(S(=O)(=O)Nc2c(C)nc(N(C)C)nc2C)cc1C,4.12
16,O=C(NCCc1c[nH]cn1)c1ccc(S(=O)(=O)NC2CCCC2)cc1,7.65
17,Cc1nc(CN2CCCC(NCc3nc4ccccc4s3)C2)no1 (configuration not stated),29.2
18,COC(=O)CCCn1ccnc1-c1ccc(OC)c(F)c1F,43.9
19,C=C1C(C)(C)[C@@H]2CC[C@]1(C(=O)N1CCC(Cn3cc(CO)nn3)CC1)C2,45.6
20,Cc1occc1C(=O)N1CCC[C@]2(C[C@@H](OCc3ccncc3)CO2)C1,-9.67
21,COc1cccc(NC(=O)c2cc3c([nH]c2=O)CCCC3=O)c1,-37.6
22,Cn1cc(N2C[C@@H]3CN(CC4CCOCC4)C[C@@H]3C2=O)cn1,68.4
23,Cc1ccc(C(=O)N2CCCCC2CN(C)C)cc1 (configuration not stated),21.8
24,Cc1ccnc(C(NC(=O)c2ccc(O)nc2C)C2CC2)n1 (configuration not stated),2.65
25,O=c1[nH]nc(CCCN2CCOCC2)n1-c1ccc(F)cc1F,39.4
26,CCc1nc(CN(C(C)=O)C2CCN(CCc3ccccn3)C2)no1 (configuration not stated),29.7

row,Structure (SMILES),INHIBITION [%]
1,CC1CCN(S(=O)(=O)N2CCC(Oc3cnccn3)CC2)CC1,19.6
2,CN(CCc1ccccc1)Cc1c(C2CC2)[nH]c2ncccc12,14.185
3,O=C(c1ccncc1)N(CCO)Cc1cc(Br)ccc1F,35.6
4,CN(C)C(c1ccccn1)C1CCC(CNC(=O)C2CCCC2)CC1 (configuration not stated),14.6
5,COc1ccc(OC)c(C(C)NS(=O)(=O)c2cnn(C)c2)c1 (configuration not stated),11.2
6,OC(COCc1cccs1)Cn1cc(-n2cccc2)cn1 (configuration not stated),8.46
7,Cc1c(C(=O)N2CCC2)nnn1-c1ccc2ncccc2c1,-24.8
8,Cc1nc(C)c(CC(=O)Nc2nc(C)c(C)s2)c(=O)[nH]1,21.1
9,Cc1cc(N2CCCN(C(=O)Cc3csc(C)n3)CC2)ccn1,-13.2
10,COc1cc2cc(C(=O)NCCC(=O)O)n(C)c2c(OC)c1OC,11
11,O=C1[C@@H]2CN(c3ncc(Cl)cc3F)C[C@]2(C(=O)O)CN1CC1CC1,-5.19
12,c1cncc(N2CCOCC3(CN(Cc4cccs4)CCO3)C2)c1 (configuration not stated),53.2
13,c1cncc(N2CCOCC3(CCCN(c4nncs4)C3)C2)c1 (configuration not stated),43.2
14,CCCS(=O)(=O)N1Cc2nccn2CC(CN2CCCC2)C1 (configuration not stated),30.3
15,COc1ncc(C2(O)CCN(Cc3ccc(F)c(F)c3)CC2)c(OC)n1,57.5
16,Cc1ccnc(NCCCN2CCc3ccccc32)n1,3.58
17,Cc1cccc(NC(=O)[C@@H]2CCCN2Cc2cnc3ccccn23)n1,45.7
18,CC(C)CS(=O)(=O)N1C[C@@H]2C[C@H](C(=O)N(C)C)[C@H](C1)O2,37.5
19,Cc1nc(CCNC(=O)C2CCN(C(C)C)CC2)sc1Cl,-3.72
20,CNC(=O)Cc1ccccc1NC(=O)N[C@H]1c2ccccc2C[C@H]1O,54.5
21,COCCNc1ccccc1CNC(=O)NCc1nc(C)c(C)s1,72
22,COc1cccc(NC(=O)N2CCC(O)(C(F)(F)F)C2)c1 (configuration not stated),79.1
23,COc1ncccc1CNc1snc(Cl)c1C#N,54.3
24,COc1cc(N2CCCC3(CCN(c4cccnc4)C3=O)C2)ncn1 (configuration not stated),84.7
25,Cc1cc(C2CCCCN2C(=O)c2cccn2C)nc2nccn12 (configuration not stated),18.3
26,Cn1c(C(=O)N2CCC(C(N)=O)C2)c(Cl)c2ccccc21 (configuration not stated),-20.5
